# Data as given in PubChem BioAssay.
# The source made the active and inactive calls.
# Columns and labels:
# [1] = binders of probe aFSTL3 on microarray, primary screen, stem cell growth factor project, biochemical, small-molecule microarray, fluorescence 635/667 (AID 1064); conditions: higher = more signal;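 further: measures binding of the biotinylated anti-FSTL3 antibody to printed compounds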
# [2] = binders from COS7 lysate, DM2A8 probe, primary screen, torsin A project, cell lysate, small-molecule microarray, fluorescence 635/667 (AID 1065); conditions: higher = more signal, COS7 lysate expressing mutant human TOR1A
# [3] = binders of probe aFGF2 on microarray, primary screen, stem cell growth factor project, biochemical, small-molecule microarray, fluorescence 635/667 (AID 1067); conditions: higher = more signal;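 further: measures binding of biotinylated aFGF2 protein to printed compounds on slides; z-score merges feature fluorescence and signal-to-noise across triplicate slides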
# [4] = binders of probe aFGF10 on microarray, primary screen, stem cell growth factor project, biochemical, small-molecule microarray, fluorescence 635/667 (AID 1071); conditions: higher = more signal;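 further: score merges 667 nm spot intensity and signal to noise from triplicate slides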
# [5] = biological target: Neurogenic locus notch homolog protein 2 (Homo sapiens) (UniProt Q04721); experiment: Notch2 binders on small-molecule microarrays, primary screen, biochemical, small-molecule microarray, 635 nm fluorescence, stem cell growth factors (AID 1073); conditions: Notch2 binding, higher = more signal
# [6] = biological target: Pro-neuregulin-1, membrane-bound isoform (Homo sapiens) (UniProt Q02297); experiment: NRG1 binders on small-molecule microarrays, primary screen, psychiatric disease protein project, biochemical, small-molecule microarray, fluorescence 635/667 (AID 1075); conditions: NRG1 binding, 635 nm fluorescence, higher = more signal;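 further: score combines 667 nm spot fluorescence with signal to noise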
# Sequence of Pro-neuregulin-1, membrane-bound isoform (Homo sapiens) (Q02297 whole entry, looked up, the tested form may be a part, canonical isoform): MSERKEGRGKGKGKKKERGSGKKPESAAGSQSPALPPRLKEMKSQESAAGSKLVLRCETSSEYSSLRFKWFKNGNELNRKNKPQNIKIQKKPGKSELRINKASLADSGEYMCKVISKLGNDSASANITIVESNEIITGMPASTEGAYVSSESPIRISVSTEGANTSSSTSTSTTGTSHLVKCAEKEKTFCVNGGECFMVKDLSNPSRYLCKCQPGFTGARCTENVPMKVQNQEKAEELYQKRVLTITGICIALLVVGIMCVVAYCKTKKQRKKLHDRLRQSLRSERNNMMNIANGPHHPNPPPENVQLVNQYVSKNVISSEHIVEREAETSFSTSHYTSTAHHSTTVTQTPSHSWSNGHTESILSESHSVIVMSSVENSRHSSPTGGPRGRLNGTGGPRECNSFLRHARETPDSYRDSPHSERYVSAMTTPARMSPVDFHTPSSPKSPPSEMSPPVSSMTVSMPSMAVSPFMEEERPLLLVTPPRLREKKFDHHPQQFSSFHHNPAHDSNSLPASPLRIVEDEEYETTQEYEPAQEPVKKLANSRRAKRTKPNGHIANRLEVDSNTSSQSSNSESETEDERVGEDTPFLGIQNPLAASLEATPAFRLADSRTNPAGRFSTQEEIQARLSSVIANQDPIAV
# [7] = tested on: Neuregulin-1 EGF-like domain; experiment: binders of neuregulin-1 EGF-like domain, primary screen, biochemical, small-molecule microarray, 635 nm fluorescence (AID 1081); conditions: small-molecule microarray binding, higher = more signal;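 further: binding of the protein to compounds printed on small-molecule microarray slides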
# [8] = FRG1 promoter luciferase signal modulators, primary screen, FRG1 inhibition for FSHD, cell-based, C2C12 myotubes, firefly/Renilla luciferase, luminescence (AID 1084); conditions: higher = more signal, called active from +8 up or from −8 down
# [9] = binders of probe aFST on microarray, primary screen, stem cell growth factor project, biochemical, small-molecule microarray, fluorescence 635/667 (AID 1086); conditions: higher = more signal;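 further: score merges 667 nm fluorescence with signal-to-noise of each printed compound spot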
# [10] = binders of probe aHhip on microarray, primary screen, stem cell growth factor project, biochemical, small-molecule microarray, fluorescence 635/667 (AID 1087); conditions: higher = more signal;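 further: score merges spot fluorescence at 667nm with spot signal to noise ratio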
# [11] = tested on: PRMT1 (protein arginine N-methyltransferase 1); experiment: PRMT1 binders on small-molecule microarrays, primary screen, biochemical, small-molecule microarray, 635 nm fluorescence (AID 1088); conditions: small-molecule microarray binding, higher = more signal;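 further: binding of Prmt1 protein to compounds spotted on small-molecule microarray slides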
# [12] = yeast growth modulation, basal conditions, primary screen, YJM789 clinical isolate, OD600, 24 h (AID 1089);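 further: growth of clinical yeast isolate S. cerevisiae YJM 789 seeded 1000 cells per well; test concentration not given here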; conditions: S. cerevisiae YJM789 growth, higher = more signal, called active from +8 up or from −8 down
# [13] = fission yeast growth modulation, primary screen, strain 972, OD600, 24 h, no modulator (AID 1090);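 further: basal condition with compound alone and no growth modifier present; test concentration not given here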; conditions: S. pombe 972 growth, higher = more signal, called active from +8 up or from −8 down
# [14] = S. cerevisiae growth modulation with rapamycin, primary screen, strain BY4716, OD600, 96 h (AID 1091); conditions: higher = more signal, called active from +8 up or from −8 down; further: test concentration not given here
# [15] = biological target: Torsin-1A-interacting protein 2 (Homo sapiens) (UniProt Q8NFQ8); experiment: LULL1 binders on small-molecule microarray, primary screen, cell lysate, human LULL1 lysate, 635/667 nm fluorescence (AID 1092); conditions: hLULL1 lysate binding, 635 nm fluorescence, higher = more signal;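 further: probe is lysate of COS7 cells overexpressing human LULL1; score merges per-feature 667 nm fluorescence with signal-to-noise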
# Sequence of Torsin-1A-interacting protein 2 (Homo sapiens) (Q8NFQ8 whole entry, looked up): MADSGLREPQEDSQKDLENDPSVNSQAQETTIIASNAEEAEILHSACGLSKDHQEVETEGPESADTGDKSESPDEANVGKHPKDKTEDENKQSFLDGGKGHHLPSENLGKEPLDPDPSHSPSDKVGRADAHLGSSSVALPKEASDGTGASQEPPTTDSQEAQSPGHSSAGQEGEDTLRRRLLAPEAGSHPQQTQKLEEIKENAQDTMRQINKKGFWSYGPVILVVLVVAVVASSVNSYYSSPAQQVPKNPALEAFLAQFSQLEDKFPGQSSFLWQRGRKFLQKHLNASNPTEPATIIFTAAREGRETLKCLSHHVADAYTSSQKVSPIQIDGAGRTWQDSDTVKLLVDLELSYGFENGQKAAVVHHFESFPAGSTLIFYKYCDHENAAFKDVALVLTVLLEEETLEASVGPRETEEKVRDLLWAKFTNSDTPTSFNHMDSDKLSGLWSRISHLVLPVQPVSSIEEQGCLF
# [16] = E. coli growth modulation, two-sided OD650, primary screen, E. coli filamentation project, strain DRC41, 24 h (AID 1093); conditions: OD650, 24 h, higher = more signal, called active from +8 up or from −8 down;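 further: MC1000 strain lacking acrAB efflux and sulA so SOS filamentation is blocked; test concentration not given here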
# [17] = small-molecule microarray binders of probe aLefty2, primary screen, biochemical, biotinylated probe, 635/667 nm fluorescence (AID 1094); conditions: higher = more signal;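 further: score merges spot fluorescence near 667 nm with spot signal-to-noise ratio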
# [18] = tested on: Noggin (protein binding on small-molecule microarray); experiment: Noggin binders on small-molecule microarray, primary screen, biochemical, 635/667 nm fluorescence (AID 1095); conditions: 635 nm fluorescence, higher = more signal;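 further: score merges 667 nm feature fluorescence with signal to noise over triplicate slides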
# [19] = biological target: Neurogenic locus notch homolog protein 3 (Homo sapiens) (UniProt Q9UM47); experiment: NOTCH3 binders on small-molecule microarray, primary screen, biochemical, 635/667 nm fluorescence (AID 1096); conditions: NOTCH3 binding, 635 nm fluorescence, higher = more signal
# Sequence of Neurogenic locus notch homolog protein 3 (Homo sapiens) (Q9UM47 whole entry, looked up): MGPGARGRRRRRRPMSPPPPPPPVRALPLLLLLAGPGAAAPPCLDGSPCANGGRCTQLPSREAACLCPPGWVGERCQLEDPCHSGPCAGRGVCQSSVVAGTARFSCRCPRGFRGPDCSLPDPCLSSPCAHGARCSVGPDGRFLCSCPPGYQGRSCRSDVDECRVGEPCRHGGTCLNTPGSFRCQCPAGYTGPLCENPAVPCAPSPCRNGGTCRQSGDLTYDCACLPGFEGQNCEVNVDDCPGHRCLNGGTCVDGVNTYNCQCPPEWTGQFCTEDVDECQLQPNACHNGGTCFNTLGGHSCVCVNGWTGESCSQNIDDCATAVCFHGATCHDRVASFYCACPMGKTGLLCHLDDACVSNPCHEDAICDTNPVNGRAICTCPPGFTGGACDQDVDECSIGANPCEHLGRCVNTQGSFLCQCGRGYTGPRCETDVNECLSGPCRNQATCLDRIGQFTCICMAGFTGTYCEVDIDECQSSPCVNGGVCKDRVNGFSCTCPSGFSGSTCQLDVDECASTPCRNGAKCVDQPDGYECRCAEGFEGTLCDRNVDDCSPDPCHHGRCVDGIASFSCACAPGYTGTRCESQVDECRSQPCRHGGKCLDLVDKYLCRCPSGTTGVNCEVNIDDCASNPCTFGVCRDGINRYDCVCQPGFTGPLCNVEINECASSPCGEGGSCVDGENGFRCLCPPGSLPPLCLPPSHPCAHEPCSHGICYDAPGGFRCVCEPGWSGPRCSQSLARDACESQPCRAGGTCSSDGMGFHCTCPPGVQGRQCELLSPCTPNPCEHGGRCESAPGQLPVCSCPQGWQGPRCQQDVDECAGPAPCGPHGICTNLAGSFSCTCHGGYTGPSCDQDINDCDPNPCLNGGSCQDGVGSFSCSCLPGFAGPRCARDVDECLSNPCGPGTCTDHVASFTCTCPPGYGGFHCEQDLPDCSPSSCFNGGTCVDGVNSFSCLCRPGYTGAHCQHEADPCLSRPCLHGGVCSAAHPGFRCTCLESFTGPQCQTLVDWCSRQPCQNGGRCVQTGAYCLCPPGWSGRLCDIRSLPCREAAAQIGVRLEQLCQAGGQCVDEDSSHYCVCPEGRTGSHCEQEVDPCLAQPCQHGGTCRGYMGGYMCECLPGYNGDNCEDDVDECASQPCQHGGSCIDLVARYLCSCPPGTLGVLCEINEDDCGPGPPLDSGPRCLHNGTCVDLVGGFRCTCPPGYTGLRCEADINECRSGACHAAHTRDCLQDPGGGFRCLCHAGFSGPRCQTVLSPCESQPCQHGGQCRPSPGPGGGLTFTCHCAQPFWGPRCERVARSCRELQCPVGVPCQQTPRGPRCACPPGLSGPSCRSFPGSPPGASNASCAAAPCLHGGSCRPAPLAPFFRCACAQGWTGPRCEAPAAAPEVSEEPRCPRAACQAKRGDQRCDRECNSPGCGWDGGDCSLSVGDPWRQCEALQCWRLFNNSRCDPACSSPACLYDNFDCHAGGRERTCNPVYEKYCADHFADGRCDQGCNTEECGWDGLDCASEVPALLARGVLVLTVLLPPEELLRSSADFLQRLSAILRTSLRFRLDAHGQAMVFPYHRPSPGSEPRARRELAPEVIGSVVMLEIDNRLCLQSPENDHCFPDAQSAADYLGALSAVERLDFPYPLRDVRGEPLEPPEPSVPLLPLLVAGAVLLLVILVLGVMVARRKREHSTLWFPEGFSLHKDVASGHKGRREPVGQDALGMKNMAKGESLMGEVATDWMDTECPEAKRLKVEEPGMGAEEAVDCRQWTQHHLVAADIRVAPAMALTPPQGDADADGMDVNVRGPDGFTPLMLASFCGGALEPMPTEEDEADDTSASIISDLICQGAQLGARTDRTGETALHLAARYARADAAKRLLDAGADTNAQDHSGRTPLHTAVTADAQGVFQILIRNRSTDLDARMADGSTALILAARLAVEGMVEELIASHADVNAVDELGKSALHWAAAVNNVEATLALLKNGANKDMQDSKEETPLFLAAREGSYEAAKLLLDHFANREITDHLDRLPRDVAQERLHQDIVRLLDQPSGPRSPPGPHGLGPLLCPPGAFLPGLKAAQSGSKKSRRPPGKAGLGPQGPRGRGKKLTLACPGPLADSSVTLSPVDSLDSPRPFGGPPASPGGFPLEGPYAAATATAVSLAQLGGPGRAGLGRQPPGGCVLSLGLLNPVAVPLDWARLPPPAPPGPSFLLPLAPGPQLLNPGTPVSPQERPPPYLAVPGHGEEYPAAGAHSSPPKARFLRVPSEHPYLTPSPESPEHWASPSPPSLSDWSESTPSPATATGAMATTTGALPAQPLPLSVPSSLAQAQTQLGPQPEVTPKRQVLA
# [20] = small-molecule microarray binders of probe aEGFR, primary screen, biochemical, biotinylated probe, 635/667 nm fluorescence (AID 1097); conditions: higher = more signal;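 further: probe is a biotinylated anti-EGFR antibody binding compounds printed on slides; score combines fluorescence near 667 nm and signal to noise of each spot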
Compound,composite z-score [1],composite z-score [2],composite z-score [3],composite z-score [4],composite z-score [5],composite z-score [6],composite z-score [7],z-score [8],composite z-score [9],composite z-score [10],composite z-score [11],z-score [12],z-score [13],z-score [14],composite z-score [15],z-score [16],composite z-score [17],composite z-score [18],composite z-score [19],composite z-score [20]
CC(CCN1CCCc2nc(C)c(C)cc21)=NO[C@H](C)c1cn([C@H](CO)Cc2ccccc2)nn1,-0.303,0.455,-0.0568,0.545,0.531,0.0463,1.03,1.53 (inactive),0.64,-0.236,1.56,1.09 (inactive),0.374 (inactive),0.399 (inactive),0.894,-0.748 (inactive),-0.0441,0.633,1.01,0.0386
CC(=O)OC[C@H]1O[C@@H](ON=C(C)C)[C@H](OC(C)=O)[C@@H](OC(C)=O)[C@@H]1OC(C)=O,-0.133,1.57,-0.194,-0.526,-0.105,-1.53,-1.47,0.212 (inactive),0.298,-0.283,-0.312,0.559 (inactive),-0.159 (inactive),0.196 (inactive),-1.31,-0.109 (inactive),0.089,0.0419,-1.53,-0.0393
COC(OC)[C@@H](C)[C@H](OC)[C@@H](C)[C@H](OC)c1ccccc1,-0.405,0.594,-0.138,0.238,-0.0257,-0.445,-0.561,-0.406 (inactive),-0.0188,-0.0645,-0.478,-1.94 (inactive),-0.656 (inactive),-0.213 (inactive),-1.37,0.17 (inactive),0.308,0.467,0.181,-0.117
COc1cccc([C@H]2Oc3ccc(OC)cc3C(=NOCC[C@@H]3C=C[C@H](OC(C)=O)[C@@H](COC(C)=O)O3)[C@@H]2O)c1,-0.478,0.459,-0.017,0.577,0.895,1.28,0.773,1.52 (inactive),0.366,-0.21,0.829,0.243 (inactive),0.594 (inactive),0.0357 (inactive),1,0.677 (inactive),-0.0769,0.475,0.647,0.0281
CN1CCc2nc(-c3ccccc3)c(-c3ccccc3)cc2C1,-0.16,0.0357,-0.128,0.239,0.521,-0.013,-0.326,-0.0006 (inactive),-0.117,-0.148,-0.288,0.0301 (inactive),0.173 (inactive),-1.35 (inactive),-0.0501,0.697 (inactive),0.361,0.405,0.157,-0.0382
CO[C@H]1COC(=O)CC=C[C@@H](C)COC(=O)[C@H]2CCCN2C(=O)CC=C[C@H]1C,-0.867,2.36,-0.147,-0.103,-0.315,-0.278,1.06,-0.352 (inactive),0.0653,0.445,1.55,0.591 (inactive),-0.74 (inactive),0.0488 (inactive),0.128,0.457 (inactive),-0.194,1.86,-0.341,0.0129
COc1ccc(COC(=O)NN=C2C[C@@H](O)[C@@H](O)[C@@H]3[C@@H]4C(=O)N([C@@H](C)c5ccccc5)C(=O)[C@@H]4CC[C@@H]23)cc1,-0.513,0.419,-0.114,0.042,0.199,0.0605,-0.38,0.497 (inactive),0.275,-0.0994,-0.0948,-0.735 (inactive),0.207 (inactive),-0.206 (inactive),-0.0022,0.918 (inactive),0.0378,0.574,0.128,-0.103
CC(C)=NOC(C)CN1CCCc2nc(C)c(C)cc21 (stereo not given),-0.39,-0.184,-0.0408,0.897,0.652,0.702,0.61,0.833 (inactive),0.17,-0.201,1.58,0.777 (inactive),0.516 (inactive),0.347 (inactive),1.31,-0.196 (inactive),0.406,0.674,1.07,0.0287
C[C@@H]1CC[C@H]2C(=O)O[C@@H](COc3ccc(C(C)(C)C)cc3)CN2[C@H]1c1ccc(Br)cc1,-0.348,0.0745,-0.103,0.085,-0.0477,0.101,-0.4,0.732 (inactive),0.153,-0.16,0.76,0.267 (inactive),-0.0416 (inactive),-0.264 (inactive),0.456,0.113 (inactive),-0.159,0.307,-0.288,-0.0326
CCN1C(=O)[C@H]2[C@H]3[C@H](O)[C@H](O)CC(=NOC[C@@H](O)[C@H]4O[C@@H]5OC(C)(C)O[C@@H]5[C@H]4O)[C@@H]3CC[C@H]2C1=O,-0.635,-0.112,-0.173,0.242,0.352,0.12,-0.0114,-0.116 (inactive),0.156,-0.291,-0.556,0.141 (inactive),0.234 (inactive),0.33 (inactive),-0.0973,0.454 (inactive),-0.159,0.0713,-0.124,-0.0685
